Only some compounds are listed: those with a hit (about 11% of all), similar ones and a draw of the others.
HEK293 tox: HEK 293 cell cytotoxicity. HEK 293 viability, ATP luminescence (CellTiter-Glo), 48-72 h. Potency, µM (titrated, usually from 115 µM), actives largely listed as inhibitors. 6.6% of 94,000 active. AID 1345083; also: nearly all actives have a fitted effect of over 60% in size
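Luminescence from cellular ATP, measured with CellTiter-Glo, indicates HEK 293 viability. Cells plated at 250 cells/well are treated with compound for 48 or 72 hr at 37 degree Celsius before reagent addition.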
NIH3T3 tox: kills NIH 3T3 cells | NIH 3T3 viability, CellTiter-Glo ATP luminescence, 48-72 h | Potency, µM (highest dose often 96.7 µM), usual class: inhibitors | 4.3% of 94,000 active | AID 1345082; also: nearly all actives have a fitted effect of over 55% in size
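Cells were seeded at 400 per well, treated with pin-transferred compound, and kept 48 or 72 hr at 37 °C before CellTiter-Glo addition and luminescence imaging of cellular ATP.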
NPR1 antag: human Npr1 receptor antagonism; P16066; HEK293 hNpr1 GloSensor cGMP, ANP-stimulated luminescence; Potency, µM (series often up to 46.3 µM), usual class: inhibitors; 1.6% of 76,000 active; calls by dose curve; also: nearly all actives have a fitted effect of over 60% in size
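Compound pre-incubated 30 min at room temperature on GloSensor-loaded HEK293 cells stably carrying hNpr1 and the pGS-40F cGMP biosensor. Stimulation uses hNppA at 0.1 nM final; luminescence is taken at baseline and 20 min post-agonist.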
FLuc inh-1: inhibitors of firefly (Photinus pyralis) luciferase. P08659. purified P. pyralis luciferase, luminescence, biochemical. Potency, µM (top dose mostly 115 µM), usual class: inhibitors. 2.5% of 76,000 active. AID 1347043; also: nearly all actives have a fitted effect of over 65% in size
Target sequence (P08659 whole entry, looked up): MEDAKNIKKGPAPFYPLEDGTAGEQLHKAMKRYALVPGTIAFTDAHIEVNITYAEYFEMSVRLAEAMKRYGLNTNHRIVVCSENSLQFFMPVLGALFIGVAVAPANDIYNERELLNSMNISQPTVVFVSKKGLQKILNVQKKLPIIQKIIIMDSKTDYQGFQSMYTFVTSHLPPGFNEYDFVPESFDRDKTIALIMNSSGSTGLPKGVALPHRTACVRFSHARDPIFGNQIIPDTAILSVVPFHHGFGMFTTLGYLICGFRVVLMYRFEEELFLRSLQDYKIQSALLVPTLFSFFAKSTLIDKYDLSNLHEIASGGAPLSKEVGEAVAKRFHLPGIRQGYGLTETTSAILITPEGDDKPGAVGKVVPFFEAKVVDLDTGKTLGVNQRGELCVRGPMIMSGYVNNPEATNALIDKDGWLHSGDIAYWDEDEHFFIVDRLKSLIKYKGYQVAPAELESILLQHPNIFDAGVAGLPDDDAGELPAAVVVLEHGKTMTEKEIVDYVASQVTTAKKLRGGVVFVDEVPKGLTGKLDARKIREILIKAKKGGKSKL
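Inhibitors were tested against purified firefly luciferase in a biochemical, low-substrate format (both substrates at 10uM) and luminescence measured with a CCD imager.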
FLuc SDR -ATP: firefly luciferase binding stabilization, ATP absent. Purified FLuc-C-HiBiT, Nano-Glo HiBiT luminescence, no ATP. shares compounds with FLuc inh-1. AID 1963318. Potency, µM (titrated, usually from 32.7 µM), most hits filed as activators. 7.8% of 1,300 active; also: nearly all actives have a fitted effect of over 55% in size
FLuc SDR ATP: binders stabilizing firefly luciferase, plus ATP | shares compounds with FLuc inh-1 | Potency, µM (top dose mostly 32.7 µM), hits mostly activators | purified FLuc-C-HiBiT + ATP, HiBiT complementation luminescence | 8.7% of 1,300 active | AID 1963319;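 also: signal reports ligand binding via conformational change of the enzyme rather than luciferase catalysis; nearly all actives have a fitted effect of over 55% in size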
FLuc inh-2: firefly luciferase enzyme inhibition; Potency, µM (highest dose often 32.7 µM), most hits filed as inhibitors; purified FLuc-C-HiBiT enzyme, luciferin luminescence; shares compounds with FLuc inh-1; 42% of 1,300 active; AID 1963320; also: nearly all actives have a fitted effect of over 70% in size
A number is an active result; n = inactive; u = inconclusive; x = no result shown. Unless noted, calls follow the shape of the dose curve; as a rule, active = well fitted curve in the direction sought with a large enough effect; inconclusive = small, poorly fitted or top-dose-only effect, or another doubt; inactive = no such curve, though single readings can be large; an effect the other way counts as inactive or inconclusive.

SMILES | HEK293 tox | NIH3T3 tox | NPR1 antag | FLuc inh-1 | FLuc SDR -ATP | FLuc SDR ATP | FLuc inh-2
O=C(C1CC1)N1CCN(CCCn2nc3n(c2=O)CCCC3)CC1 | n | n | x | x | x | x | x
Cc1ccc(NC(=O)COc2cccc(-c3nnc4n3CCCC4)c2)cc1 | n | n | n | n | x | x | x
O=C(c1cccc(-c2ccccn2)c1)N1CCN(C(=O)c2ccccc2F)CC1 | u | n | x | x | x | x | x
Cc1ccc(Nc2ncnc3c2nc2n3CCCC2)c(Br)c1 | x | x | x | x | u | u | 4.95µM
CNC(=O)c1cc(C2CC2)nc2c1c(C1CCN(C(=O)NC3CCCC3)C1)nn2C (stereo not drawn) | n | n | x | x | x | x | x
O=C([C@H]1CCCN1C(=O)c1cccc(Cl)c1)N1CCC(N2CCOC2=O)CC1 | n | n | x | x | x | x | x
Cc1ccc(C(=O)Nc2ccccc2C(=O)O)cc1S(=O)(=O)N1CCCCCC1 | x | x | x | x | u | u | 2.79µM
COC[C@@H]1[C@H](C(=O)NCc2ccccc2OC)CCC(=O)N1C | n | n | x | x | x | x | x
CCCN1Cc2ccccc2NC(=O)C12CCNC2 (stereo not drawn) | n | n | x | x | x | x | x
CCCC(=O)N1CCCN(c2ccnc3ccnn23)CC1 | n | n | x | x | x | x | x
O=C(Cn1nc(-c2cccs2)ccc1=O)NC1CCCc2c1[nH]c1ccccc21 (stereo not drawn) | u | n | n | n | x | x | x
O=C(NC1CCCN(c2cc(-c3ccc(F)cc3)[nH]n2)C1)c1ccc2ncccc2c1 (stereo not drawn) | u | u | n | 4.47µM | n | n | 8.81µM
Cc1nc(-c2ccc(F)cc2)n(CC(=O)Nc2cccc(Cl)c2)c(=O)c1CCO | u | u | n | n | x | x | x
COc1ccc(C[C@H](N)C(=O)NCc2c(C)ncc3c2CCNC3)cc1 | n | n | n | n | x | x | x
O=C(COc1ccc(F)cc1)Nc1cnc(-c2ccccc2)nc1 | n | n | n | n | x | x | x
Cc1nn(-c2ccccc2)c2c1C(C(C)C)N(C1CCCN([S+](=O)([O-])c3cccc(C(F)(F)F)c3)C1)C2=O (stereo not drawn) | n | n | x | x | x | x | x
CC(=O)N1CCC(Nc2cc(-c3ccc(Cl)cc3)nc3c(C)noc23)CC1 | u | u | n | n | x | x | x
C=CCN1C[C@H]2COc3c(OCC)cccc3[C@H]2N(C(=O)OC)CCC1=O | n | u | x | x | x | x | x
COc1ccc(-c2ncc3c(n2)OCCN(Cc2ccccc2)C3=O)cc1 | u | u | 28µM | 2.5µM | n | n | u
O=C(CC1CCCCN(Cc2ccccc2)C1=O)Nc1ccc(F)cc1F (stereo not drawn) | u | n | n | n | x | x | x
O=C(c1ccc(CSc2nc3ccncc3n2Cc2ccccc2F)cc1)N1CCCCC1 | x | x | x | x | n | n | u
CNC(=O)c1cc(C2CC2)nc2onc(C3CCN(C(=O)C4CCCC4)CC3)c12 | n | n | x | x | x | x | x
Cc1c(-c2ccccc2F)[nH]c2ccc(CNC(=O)CCc3cnccn3)cc12 | u | u | n | u | x | x | x
COc1ccc(OCC(=O)Nc2nc(-c3ccc(Br)cc3)ns2)cc1 | x | x | x | x | n | n | n
CC(=O)Nc1cccc(-c2ccc3ncn(-c4cccnc4)c(=O)c3n2)c1 | n | u | n | n | x | x | x
SMILES | HEK293 tox | NIH3T3 tox | NPR1 antag | FLuc inh-1 | FLuc SDR -ATP | FLuc SDR ATP | FLuc inh-2
O=C(NCc1ccccc1)c1nc2sccn2c1-c1ccc(F)cc1 | n | n | x | x | x | x | x
CCCN1CCc2nc(C(=O)Nc3ccccc3)oc2CC1 | x | x | x | x | n | n | u
COc1cc(=O)n2c(c1C(=O)N1CCN(c3ccc(C)cc3)CC1)CCCC2 | n | n | n | n | x | x | x
COc1ccc(-c2cnc([C@@H]3COCCN3Cc3ccc(C)cc3)[nH]2)cc1 | u | u | n | n | x | x | x
COc1cccc(NC(=O)N[C@H]2[C@H](O)[C@@H](N3CCN(c4ccccc4)CC3)[C@@H]3OC[C@H]2O3)c1 | n | n | n | n | x | x | x
COCC(=O)N1CCN(C(=O)c2nc3cccnc3n(CC(C)C)c2=O)CC1 | n | n | x | x | x | x | x
Cc1ccc(CNC(=O)c2cccc3c2CCN3C(=O)c2ccc(F)cc2)o1 | u | n | n | n | x | x | x
CN1c2cc(C(=O)Nc3ccccc3)ccc2C(=O)N2CCCCC21 (stereo not drawn) | u | n | n | 7.1µM | n | n | u
Cc1ccccc1CC(=O)N1CCC2(CC1)N=C(c1cccc(Br)c1)NO2 | 89µM | u | u | n | x | x | x
Cc1ccc(-c2noc(-c3nc(C(C)C)no3)n2)cc1 | n | n | n | 7.08µM | n | n | u
COc1ccc(F)cc1-c1ccc(COc2ccc3c(cnn3CCC(=O)O)c2)cc1 | u | n | n | 22µM | n | n | u
CC(C)c1noc(C2Cc3ccccc3N2C(=O)CCn2cnnn2)n1 (stereo not drawn) | n | n | n | n | x | x | x
COc1ccc(CN2CCNc3cc(Nc4ccccc4)ncc3C2)cn1 | 112µM | 56µM | n | 5µM | n | n | u
COc1ccccc1-c1cnc(Nc2ccccc2)c2c1CCO2 | u | u | n | n | x | x | x
CCOC(=O)[C@@H]1CN(C(=O)CC(C)C)[C@H]2c3cccc(C)c3O[C@@H]12 | n | u | x | x | x | x | x
Cc1noc(C)c1S(=O)(=O)N1CCC(N(CCC(C)C)C2CCOCC2)CC1 | n | n | n | n | x | x | x
COCCNc1oc(-c2ccc(OC)cc2)nc1C#N | x | x | x | x | n | n | u
Cn1cc(/C=C2\C(=O)Nc3cccnc32)c2ccccc21 | x | x | x | x | n | n | u
CC(C)(O)CN1CCC(=O)N(Cc2ccccc2)CCc2ccccc21 | u | n | x | x | x | x | x
COc1ccccc1-c1cc(C(=O)NCCN2CCOCC2)nn2cnnc12 | n | n | x | x | x | x | x
Cc1ccc(NC(=O)c2cn3cc(-c4ccc(F)cc4)sc3n2)cc1 | n | n | x | x | x | x | x
c1ccc(Nc2cc3c(cn2)CN(Cc2ccsc2)CCN3)cc1 | u | 56µM | n | 10µM | n | n | 14µM
CCOc1ccc(-c2cc3c(=O)n(CCNC(=O)c4cccc5[nH]ccc45)ccn3n2)cc1 | 22µM | 28µM | n | 7.9µM | u | u | 5.6µM
CC(NC(=O)c1cccc2c1CCN2C(=O)Nc1ccccc1)c1cccnc1 (stereo not drawn) | u | n | n | 6.31µM | n | 3.13µM | 1.76µM
COc1ccc(C(=O)N2CCc3ccc(C(=O)Nc4ccc5c(c4)OCCO5)cc32)cc1 | u | u | u | 3.2µM | n | u | 5.6µM
Cc1nccn1CCN(C)c1ccc(-c2nc(COc3ccccc3)no2)cn1 | u | u | u | 12.6µM | n | n | 9.89µM
O=C(C1CCN(c2nccc(Nc3ccccc3F)n2)CC1)N1CCOCC1 | n | n | x | x | x | x | x
O[C@H]1CC[C@@H](Cc2cc(-c3ccc(F)cc3)on2)O[C@@H]1CNCc1ccccc1Cl | u | u | n | n | x | x | x

From PubChem
